Pf growth 48h – P. falciparum growth inhibition at 48 hours (one generation); 310,000 tested, 5.9% active; Potency, µM (top dose mostly 28.7 µM), inactives show at the top dose activity change, negative = inhibition, usual class: inhibitors; P. falciparum luciferase growth in erythrocytes, 48 h; also: potency is read from the fitted curve at half-maximal effect
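First compound was added to culture medium, then infected red cells at 0.1% parasitemia and 2% hematocrit (final). After incubation at 37 C under 5% CO2, luciferase detection reagent was dispensed and light output recorded.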
HCMV inh – human cytomegalovirus inhibition | HFF cells, HCMV-luciferase reporter, 72 h; hits give low values | activity change, negative = inhibition, % at 57.5 µM | 410,000 tested, 4.5% active; in the data active = activity change below about -60%; inconclusive = no clear call, values can overlap the other calls; inactive = above about -39%
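Cell-based, HFFs, 1000 cells/well, 16 h 37C; cpds in DMSO + HCMV-luc, MOI 1 PFU/cell; 72 h 37C; OneGlo luminescence after 5 min RT; norm. to buffer vs Salinomycin 10uM.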
FBPA Giardia inh – Giardia lamblia aldolase inhibition. A8B2U2. purified Giardia FBPA. Potency, µM (titrated, usually from 59.6 µM), for the others: top-dose activity, negative = inhibition, hits mostly inhibitors. 290,000 tested, 0.71% active. AID 2451; also: potency is read from the fitted curve at half-maximal effect; nearly all actives have a fitted effect of over 55% in size
Target sequence (A8B2U2 whole entry, looked up): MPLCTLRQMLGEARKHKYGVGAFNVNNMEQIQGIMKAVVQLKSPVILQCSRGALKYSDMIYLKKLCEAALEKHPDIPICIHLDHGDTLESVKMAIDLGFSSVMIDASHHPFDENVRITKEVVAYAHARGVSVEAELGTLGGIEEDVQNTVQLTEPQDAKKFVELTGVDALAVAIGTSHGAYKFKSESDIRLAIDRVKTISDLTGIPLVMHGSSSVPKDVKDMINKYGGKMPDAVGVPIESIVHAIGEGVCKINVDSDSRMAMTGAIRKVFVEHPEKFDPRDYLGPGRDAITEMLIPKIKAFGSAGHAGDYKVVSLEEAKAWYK
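Giardia FBPA (40 nM reagent) was preincubated 10 min at RT with compound (up to 57.5 uM final), then substrate plus GAPDH/TPI/NAD/arsenate coupling system with diaphorase/resazurin was added; resorufin fluorescence (525/598 nm) was read after 20 min.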
Pf growth 96h – inhibits malaria parasite growth, 96 h | P. falciparum luciferase reporter growth, 96 h | Potency, µM (doses to about 28.7 µM), without a hit: top-dose activity change, negative = inhibition, hits mostly inhibitors | 320,000 tested, 6.9% active | AID 504834; also: potency is read from the fitted curve at half-maximal effect
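P. falciparum expressing integrated firefly luciferase, in erythrocytes at 2% hematocrit, 0.05% parasitemia, incubated with compounds 96 h at 37 C, 5% CO2. Growth inhibition read as loss of luminescence; two-generation exposure targets delayed-death apicoplast inhibitors.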
Sm TGR inh – blocks Schistosoma mansoni thioredoxin glutathione reductase | 360,000 tested, 3% active | Potency, µM (highest dose often 114 µM), for inactives: at the highest dose activity change, negative = inhibition, actives largely listed as inhibitors | purified TGR, DTNB reduction, TNB absorbance 405 nm; also: potency is read from the fitted curve at half-maximal effect; nearly all actives have a fitted effect of over 60% in size
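First, TGR (20 nM dispensed) and NADPH were mixed with compound. Second, a 15 min room-temperature incubation followed. Third, further NADPH and then DTNB were added to start the reaction. Finally, TNB absorbance was monitored kinetically.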
Active calls of the source: *; u = inconclusive; x = no result shown; [ ] = another dose, or the depositor's remark. An excerpt weighted towards active compounds, which were near 14% of everything screened. Unless noted, calls follow the shape of the dose curve; as a rule, active = well fitted curve in the direction sought with a large enough effect; inconclusive = small, poorly fitted or top-dose-only effect, or another doubt; inactive = no such curve, though single readings can be large; an effect the other way counts as inactive or inconclusive. % is scaled to controls: 0 for no effect and ±100 for the full control effect.

SMILES | Pf growth 48h | HCMV inh | FBPA Giardia inh | Pf growth 96h | Sm TGR inh
O=C(C1=NN[C@@H]2C(=O)N(c3cccc(C(F)(F)F)c3)C(=O)[C@H]12)c1cnccn1 | 1.5% | -34.7 | -19.4% | 15.5% | 17.8µM*
O=C(COC(=O)c1cccc(Cl)c1)NCc1ccccc1 | x | -20.5 | x | x | x
CCNC(=O)/C(C#N)=C/c1c(N2CCN(c3ccccc3)CC2)nc2c(C)cccn2c1=O | u | 94.4 | 14.8% | u | 1.6%
Cc1cc(/C=N/n2cnnc2)c(C)n1-c1ccc(OCc2ccc(F)cc2)cc1 | -5.7% | -86.3* | -0.6% | u | 2.9%
Cn1c(N)c(C(=O)COC(=O)C2(c3ccc(Cl)cc3)CCCC2)c(=O)n(C)c1=O | 3.7µM* | -27.5 | -8.4% | x | -12.1%
COc1cccc(NC(=O)CN(C)C(=O)COc2ccc3ccccc3c2)c1 | 16.4% | 17.9 | -8.2% | 21.0% | 0.7%
Cc1ccc(-c2noc(CCC(=O)Nc3ccc4c(c3)OCO4)n2)cc1 | 23.0% | -29.1 | -0.4% | 2.33µM* | 0.0%
O=C(c1ccc(Oc2cc(Cl)cc(Cl)c2)o1)N1CCCCC1 | 18.4% | 49.5 | -4.0% | 25.5% | -16.3%
CC1CCN(C(=O)C2COc3ccccc3C2)CC1 (centres undefined) | x | -7.2 | x | x | 1.0%
Cc1cccc(S(=O)(=O)N2CCn3cccc3C2C)c1 (centres undefined) | u | 0.0 | x | -0.4% | 44.7µM*
CNS(=O)(=O)c1cnccc1N1CCN(c2cccc(C(F)(F)F)c2)CC1 | u | -27.2 | -3.4% | 14.7µM* | 2.0%
CCOC(=O)N1C(=O)[C@@](c2ccc(Cl)cc2)(C(C)C)N1C(=O)OCC | u | 44.0 | -7.9% | 56.5% | 11.2µM*
O=C(NCc1ccco1)c1ccc2c(c1)C(=O)c1ccccc1-2 | 12.3% | 17.6 | -5.6% | x | 12.6µM*
CCS(=O)(=O)N1CC2(C1)CN(S(=O)(=O)c1cccc(OC)c1)[C@@H](CO)c1[nH]c3cc(OC)ccc3c12 | x | -4.4 | x | x | x
COc1ccc(C(=O)N/C(=C/c2ccco2)C(=O)NCc2ccco2)cc1 | 4.1% | 4.6 | -4.1% | 5.7% | u
COc1ccc(CC2C(=O)NC(C)C(=O)N(C)C3C(=O)N(C)C(Cc4ccc(O)c(c4)Oc4ccc(cc4)C3O)C(=O)NC(C)C(=O)NC(C)C(=O)N2C)cc1 (centres undefined) | x | -97.7* | x | x | x
CCN1CCN(c2cc3c(cc2F)c(=O)c(C(=O)O)cn3C2CC2)CC1 | u | 94.3 | -4.6% | 8.28µM* | -4.2%
COc1ccc(CSc2cccc3cccnc23)cc1[N+](=O)[O-] | 69.5% | -2.5 | -15.4% | 6.57µM* | -1.6%
Cc1ccn(-c2cc(O)c(-n3ccc(C)n3)cc2O)n1 | 41.3% | 15.7 | -8.1% | 1.0% | -27.2%
COC(=O)[C@@H]1CC[C@H](C)[C@@H](c2ccc(C)cc2)N1C(=O)c1ccc(/C=N\O[C@@H]2O[C@H](COC(C)=O)[C@H](OC(C)=O)[C@H](OC(C)=O)[C@H]2OC(C)=O)cc1 | x | x | -0.1%[12.9 µM] | x | x
Cc1cccc(Cn2c(CN3CCN(Cc4ccccc4)CC3)nc3c2c(=O)[nH]c(=O)n3C)c1 | 6.57µM* | -27.0 | 3.9% | 1.85µM* | -22.0%
CCOC(=O)[C@]12Cc3cc(C)ccc3[C@H]1N(Cc1ccccc1)C(=O)c1cc(OC)ccc12 | x | -34.6 | x | x | x
Cc1ccc(C(=O)COC(=O)CN2C(=O)C3C4CC(C(Br)C4Br)C3C2=O)cc1 (centres undefined) | 10.2% | u | 7.8% | u | -1.6%
O=C(NC1CCSC1)c1cccc(Cl)c1 (centres undefined) | -12.0% | 54.0 | 1.2% | -8.4% | 22.5%
COc1cccc(CNc2ccc([N+](=O)[O-])cc2C)c1 | u | 31.7 | -3.9% | 16.6% | x
SMILES | Pf growth 48h | HCMV inh | FBPA Giardia inh | Pf growth 96h | Sm TGR inh
CCn1c(=O)cc(OCC(=O)NCCc2cccc(C)c2)c2ccccc21 | -14.0% | 8.6 | -8.5% | -5.1% | -24.5%
Cc1ccc(C(=O)Nc2ccccc2N2CCCC2)cc1 | -1.5% | -11.5 | 0.6% | 19.7% | -21.8%
Cc1[nH]c2ccc(F)cc2c1CCN(Cc1ccncc1)C(=S)Nc1ccccc1 | u | -17.2 | -4.5% | u | 10.0%
Cc1ccc(N2CC(O)=C(c3nc4ccccc4c(=O)[nH]3)C2=N)cc1C | 14.1% | -35.6 | -6.7% | 36.9% | u
Cc1ccccc1C(=O)Nc1nnc(SCc2cc(=O)n3ccccc3n2)s1 | x | -35.7 | x | x | 6.1%
CC(C)c1ccc(C2=CC(c3cccc(Cl)c3)n3c(nc4ccccc43)N2)cc1 (centres undefined) | x | -63.2* | x | x | -3.1%
CCN(CC)S(=O)(=O)c1cc(C(=O)Nc2cc(Cl)ccc2N2CCN(C)CC2)ccc1Cl | x | 7.3 | -0.1% | 2.62µM* | 3.2%
COc1ccc2c(c1)c(C(=O)O)c(C)n2-c1ccc(Cl)cc1 | 1.7% | -62.9* | 6.5% | 35.2% | 2.9%
CCN=C1NN=C(c2cc(C)n(Cc3ccco3)c2C)CS1 | -45.4% | -84.4* | -0.3% | -27.1% | -15.9%
COCCn1c(SC(C(=O)Nc2cc(C)ccc2OC)c2ccccc2)nnc1-c1ccc(Cl)cc1 (centres undefined) | 13.1µM* | -9.1 | 5.4% | 9.28µM* | 1.8%
Cn1c(=O)c2c(nc3n2CC(COc2ccc(Cl)cc2)O3)n(C)c1=O (centres undefined) | -10.7% | 8.9 | 6.7% | u | -2.8%
CN1CCN(NC(=O)c2cc(S(=O)(=O)N3CCOCC3)c(Cl)cc2Cl)CC1 | 2.1% | -6.2 | -14.6% | -0.3% | -11.3%
Cc1cc(O)c(C(C)C)cc1N=Cc1ccc([N+](=O)[O-])cc1 | x | -8.8 | x | x | x
C=CC[C@@H](CC(=O)NCCO)C(=O)N[C@@H](COC(=O)[C@@H](CC=C)CC(=O)OC(C)(C)C)Cc1c[nH]c2ccccc12 | x | -6.1 | x | x | x
COc1ccc(Cn2c(C)c(C)c(C#N)c2NC(=O)Nc2cccc(C)c2)cc1 | 3.4% | -66.5* | 1.2% | 5.6% | -26.1%

Bioassay records (PubChem)
